In the supplement of paper PMC10849652 one finds log2 fold change data, which are given here for 24 targets.

About 7,900 targets were measured; listed, in parts, are those with a hit and a random draw of the rest. About 0.6% of all pairs of compound and target were hits. A number with no mark means an inactive call.

UniProt Q96KC8, sequence (Q96KC8 whole entry, looked up): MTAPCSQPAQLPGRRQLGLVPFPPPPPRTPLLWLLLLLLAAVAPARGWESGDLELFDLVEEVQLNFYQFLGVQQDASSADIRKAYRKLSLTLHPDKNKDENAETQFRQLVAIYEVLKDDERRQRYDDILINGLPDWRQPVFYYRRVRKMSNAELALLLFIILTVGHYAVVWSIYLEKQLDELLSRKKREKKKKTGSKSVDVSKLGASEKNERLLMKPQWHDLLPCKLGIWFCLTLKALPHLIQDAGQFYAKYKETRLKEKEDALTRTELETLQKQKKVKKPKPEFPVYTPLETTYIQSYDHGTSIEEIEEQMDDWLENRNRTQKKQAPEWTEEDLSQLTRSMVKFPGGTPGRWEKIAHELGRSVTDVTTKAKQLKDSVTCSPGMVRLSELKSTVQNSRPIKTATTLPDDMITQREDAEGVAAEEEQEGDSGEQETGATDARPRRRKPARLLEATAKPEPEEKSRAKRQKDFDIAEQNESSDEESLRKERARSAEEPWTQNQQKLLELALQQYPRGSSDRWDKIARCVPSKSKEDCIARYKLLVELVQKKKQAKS
UniProt Q8IVF4, sequence (Q8IVF4 whole entry, looked up): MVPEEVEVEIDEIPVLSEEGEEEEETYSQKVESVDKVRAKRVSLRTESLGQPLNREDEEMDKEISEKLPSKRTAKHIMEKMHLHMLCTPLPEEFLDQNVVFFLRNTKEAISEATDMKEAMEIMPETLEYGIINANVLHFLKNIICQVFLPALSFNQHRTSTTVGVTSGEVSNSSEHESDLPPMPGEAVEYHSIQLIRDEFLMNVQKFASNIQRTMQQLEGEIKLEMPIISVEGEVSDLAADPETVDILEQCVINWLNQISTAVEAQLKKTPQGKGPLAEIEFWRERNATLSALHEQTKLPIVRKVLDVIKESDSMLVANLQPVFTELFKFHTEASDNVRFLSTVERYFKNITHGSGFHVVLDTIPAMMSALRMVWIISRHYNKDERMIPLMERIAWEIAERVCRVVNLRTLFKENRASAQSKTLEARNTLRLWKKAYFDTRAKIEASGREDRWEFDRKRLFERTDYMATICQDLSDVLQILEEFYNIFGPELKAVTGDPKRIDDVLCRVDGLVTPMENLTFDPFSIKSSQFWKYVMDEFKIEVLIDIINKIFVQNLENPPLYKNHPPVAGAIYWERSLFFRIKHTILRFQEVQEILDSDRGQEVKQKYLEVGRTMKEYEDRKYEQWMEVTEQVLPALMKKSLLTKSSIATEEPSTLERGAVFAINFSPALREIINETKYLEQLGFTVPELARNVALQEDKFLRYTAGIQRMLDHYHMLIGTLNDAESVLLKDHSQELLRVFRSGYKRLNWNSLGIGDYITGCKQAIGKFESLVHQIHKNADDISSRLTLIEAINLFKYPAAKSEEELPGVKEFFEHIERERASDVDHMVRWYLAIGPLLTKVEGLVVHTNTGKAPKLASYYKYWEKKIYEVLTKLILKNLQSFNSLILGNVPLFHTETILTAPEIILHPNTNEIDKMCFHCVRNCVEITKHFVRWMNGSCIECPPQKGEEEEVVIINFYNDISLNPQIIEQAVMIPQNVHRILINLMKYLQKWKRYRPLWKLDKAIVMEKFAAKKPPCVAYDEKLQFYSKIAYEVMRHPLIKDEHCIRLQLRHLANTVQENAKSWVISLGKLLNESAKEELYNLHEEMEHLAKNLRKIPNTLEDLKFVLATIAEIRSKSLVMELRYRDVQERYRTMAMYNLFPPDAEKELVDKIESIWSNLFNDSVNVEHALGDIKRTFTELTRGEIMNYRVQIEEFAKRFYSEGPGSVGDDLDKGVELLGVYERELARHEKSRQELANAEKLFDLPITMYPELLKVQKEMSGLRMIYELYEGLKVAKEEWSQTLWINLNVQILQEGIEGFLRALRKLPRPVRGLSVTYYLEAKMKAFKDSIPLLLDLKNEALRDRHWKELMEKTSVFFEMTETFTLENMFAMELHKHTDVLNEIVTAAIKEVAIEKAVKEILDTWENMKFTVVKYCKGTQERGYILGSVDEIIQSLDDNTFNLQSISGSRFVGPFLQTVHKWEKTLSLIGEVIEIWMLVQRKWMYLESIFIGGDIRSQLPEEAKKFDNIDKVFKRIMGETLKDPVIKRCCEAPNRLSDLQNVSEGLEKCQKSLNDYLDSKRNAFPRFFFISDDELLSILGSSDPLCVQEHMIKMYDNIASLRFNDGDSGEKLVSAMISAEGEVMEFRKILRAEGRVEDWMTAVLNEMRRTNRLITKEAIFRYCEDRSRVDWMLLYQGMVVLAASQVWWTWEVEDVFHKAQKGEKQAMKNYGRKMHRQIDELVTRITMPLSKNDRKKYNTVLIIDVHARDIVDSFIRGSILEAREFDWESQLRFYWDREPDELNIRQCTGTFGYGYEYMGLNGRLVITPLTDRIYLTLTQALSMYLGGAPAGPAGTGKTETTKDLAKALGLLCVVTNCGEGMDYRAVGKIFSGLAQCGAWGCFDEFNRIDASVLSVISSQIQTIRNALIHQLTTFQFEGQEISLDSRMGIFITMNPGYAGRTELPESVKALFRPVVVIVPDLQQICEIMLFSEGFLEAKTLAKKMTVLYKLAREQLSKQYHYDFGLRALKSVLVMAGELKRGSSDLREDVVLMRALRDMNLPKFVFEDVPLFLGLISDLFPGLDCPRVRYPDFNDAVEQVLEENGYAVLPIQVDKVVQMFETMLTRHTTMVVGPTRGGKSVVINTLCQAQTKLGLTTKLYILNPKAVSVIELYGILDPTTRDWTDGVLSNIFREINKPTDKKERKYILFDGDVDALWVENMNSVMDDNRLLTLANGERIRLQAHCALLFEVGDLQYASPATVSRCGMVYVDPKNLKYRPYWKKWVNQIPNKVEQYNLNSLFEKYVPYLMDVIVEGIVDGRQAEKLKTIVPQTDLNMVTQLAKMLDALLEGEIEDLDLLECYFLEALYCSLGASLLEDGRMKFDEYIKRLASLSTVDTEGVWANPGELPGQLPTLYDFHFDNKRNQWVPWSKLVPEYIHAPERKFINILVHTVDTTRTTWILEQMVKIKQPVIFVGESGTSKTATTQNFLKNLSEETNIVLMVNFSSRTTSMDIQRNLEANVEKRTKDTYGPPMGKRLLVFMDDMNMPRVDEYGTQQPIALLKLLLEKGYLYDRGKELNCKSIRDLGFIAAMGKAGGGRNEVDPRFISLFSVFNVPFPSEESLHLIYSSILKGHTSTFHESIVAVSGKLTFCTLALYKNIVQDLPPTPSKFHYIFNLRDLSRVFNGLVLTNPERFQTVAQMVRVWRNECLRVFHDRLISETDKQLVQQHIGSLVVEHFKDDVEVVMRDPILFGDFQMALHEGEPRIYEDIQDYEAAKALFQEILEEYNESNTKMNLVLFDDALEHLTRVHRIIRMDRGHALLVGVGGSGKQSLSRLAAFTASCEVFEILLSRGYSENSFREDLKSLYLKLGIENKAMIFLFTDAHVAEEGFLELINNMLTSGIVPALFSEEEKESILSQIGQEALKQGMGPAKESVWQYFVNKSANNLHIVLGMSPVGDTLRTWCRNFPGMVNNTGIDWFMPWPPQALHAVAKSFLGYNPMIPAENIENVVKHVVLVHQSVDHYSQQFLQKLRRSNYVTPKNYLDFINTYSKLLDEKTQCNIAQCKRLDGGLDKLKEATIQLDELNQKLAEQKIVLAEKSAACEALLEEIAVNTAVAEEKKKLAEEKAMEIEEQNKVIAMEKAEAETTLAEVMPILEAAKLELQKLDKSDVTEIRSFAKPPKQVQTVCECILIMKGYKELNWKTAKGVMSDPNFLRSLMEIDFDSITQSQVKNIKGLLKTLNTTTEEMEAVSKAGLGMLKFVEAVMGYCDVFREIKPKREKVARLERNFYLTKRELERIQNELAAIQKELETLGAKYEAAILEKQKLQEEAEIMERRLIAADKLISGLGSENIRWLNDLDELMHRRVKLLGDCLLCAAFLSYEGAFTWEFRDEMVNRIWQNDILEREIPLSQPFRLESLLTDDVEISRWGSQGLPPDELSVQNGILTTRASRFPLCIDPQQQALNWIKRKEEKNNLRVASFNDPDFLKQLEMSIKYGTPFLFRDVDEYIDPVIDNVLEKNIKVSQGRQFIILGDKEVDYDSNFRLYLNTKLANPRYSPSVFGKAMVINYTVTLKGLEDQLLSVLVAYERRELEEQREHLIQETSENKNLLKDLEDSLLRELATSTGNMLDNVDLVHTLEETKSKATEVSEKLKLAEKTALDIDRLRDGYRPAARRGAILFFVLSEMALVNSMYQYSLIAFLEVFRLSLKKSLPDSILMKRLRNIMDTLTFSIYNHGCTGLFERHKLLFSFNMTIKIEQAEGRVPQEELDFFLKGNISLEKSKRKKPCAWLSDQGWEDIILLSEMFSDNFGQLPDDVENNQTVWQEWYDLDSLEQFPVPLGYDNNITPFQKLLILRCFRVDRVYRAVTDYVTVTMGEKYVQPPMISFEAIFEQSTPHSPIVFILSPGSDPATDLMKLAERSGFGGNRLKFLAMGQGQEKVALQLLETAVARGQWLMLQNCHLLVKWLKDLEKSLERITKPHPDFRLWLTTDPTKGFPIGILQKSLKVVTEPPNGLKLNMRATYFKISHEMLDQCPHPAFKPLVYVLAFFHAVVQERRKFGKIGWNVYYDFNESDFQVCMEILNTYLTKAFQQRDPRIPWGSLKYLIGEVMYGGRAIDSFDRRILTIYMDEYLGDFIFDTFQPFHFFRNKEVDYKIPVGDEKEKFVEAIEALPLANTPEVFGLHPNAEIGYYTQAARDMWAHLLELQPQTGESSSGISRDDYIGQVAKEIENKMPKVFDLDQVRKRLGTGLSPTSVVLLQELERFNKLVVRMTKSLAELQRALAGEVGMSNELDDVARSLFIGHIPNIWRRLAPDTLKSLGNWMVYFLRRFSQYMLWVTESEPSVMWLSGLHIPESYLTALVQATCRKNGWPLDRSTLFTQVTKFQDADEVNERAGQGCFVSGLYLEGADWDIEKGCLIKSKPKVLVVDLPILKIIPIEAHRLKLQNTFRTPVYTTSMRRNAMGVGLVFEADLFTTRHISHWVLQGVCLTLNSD

Compound in the experiment: Cc1cc(Nc2cc(CN3CCOCC3)c3nc(C)c(Cc4ccc(Cl)cc4F)n3n2)n[nH]1 [gandotinib]
Description: log2 fold change, soluble protein after heating vs DMSO (PISA); higher = thermal stabilisation; K562 cells, 10 uM, 30 min; active = over 0.2 and 3.5 SD of the protein, either way, in both replicates (recomputed). An outline of the steps:
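Aliquots of K562 cells (2×10^6 cells/mL) treated with 10 μM compound for 30 min were heated for 3 min over 48°C-58°C. After pooling and extraction in PBS with 0.5% NP-40 at 4°C, soluble protein from a 21,000xg, 90 min spin was quantified by TMTpro 16plex LC-MS/MS with channel sums equalised. Thermal stability is expressed against control samples, from duplicates, as a log2 fold change.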
On to DDX39A (UniProt O00148), for which the log2 fold change was -0.009.

Take DCAF10 (UniProt Q5QP82): the log2 fold change is -0.15.

As for EDC4 (UniProt Q6P2E9), the log2 fold change was -0.18.

For the target EHD2 (UniProt Q9NZN4), the log2 fold change is -0.028.

On to DNAH10 (UniProt Q8IVF4), for which the log2 fold change was -0.136.

ETNK1 (UniProt Q9HBU6): the log2 fold change is -0.057.

On to DDX4 (UniProt Q9NQI0), for which the log2 fold change is 0.112.

Regarding E2F4 (UniProt Q16254), the log2 fold change was -0.034.

On to EFL1 (UniProt Q7Z2Z2), for which the log2 fold change was -0.056.

With EXTL2 (UniProt Q9UBQ6), the log2 fold change is 0.068.

Regarding ECPAS (UniProt Q5VYK3), the log2 fold change is -0.115.

Consider EEF1AKNMT (UniProt Q8N6R0), for which the log2 fold change was -0.09.

Regarding DNAJC1 (UniProt Q96KC8), the log2 fold change was -0.094.

On to DHX40 (UniProt Q8IX18), for which the log2 fold change is -0.079.

On to ERLIN2 (UniProt O94905), for which the log2 fold change was -0.044.

In the case of EED, A0A5F9ZI63, the log2 fold change was 0.07.

As to FAM118A (UniProt Q9NWS6), the log2 fold change was -0.44.

On to CTNNB1 (UniProt P35222), for which the log2 fold change is 0.336.

Regarding EXOC8 (UniProt Q8IYI6), the log2 fold change is -0.203.

DDX5 (UniProt P17844): the log2 fold change was -0.016.

Regarding CTSB (UniProt P07858), the log2 fold change was 0.006.

Turning to FAM160B1 (UniProt Q5W0V3), the log2 fold change is -0.217.

With DNAAF2 (UniProt Q9NVR5), the log2 fold change was -0.182.

Consider DYNC1I2 isoform 5 (UniProt Q13409), for which the log2 fold change was 0.027.
